Measles inh – inhibitors of measles virus growth in infected cells | infected Vero cells, GFP fluorescence, 64 h; active compounds read low | z-score (no concentration beside the values) | AID 745 | 0.1% of 33,000 active; in the data active means z-score below about -3
Active calls of the source: *. Only a selection was taken, and hits are over-represented in it overall.

SMILES | Measles inh
COc1ccccc1Nc1ncc(C(=O)Nc2ccc(F)cc2)c2ccccc12 | 0.15
CCCOC(=O)C1=C(C)NC2=C(C(=O)CC(c3cccs3)C2)C1c1ccc(OC)c(OC)c1 (stereo unspecified) | -0.34
Cc1ncc([N+](=O)[O-])n1CCSc1nnc(SCc2ccccc2)s1 | 0.44
c1ccc(-c2cn3c4ccccc4n(CCN4CCCCC4)c3n2)cc1 | -3.1*
O=c1c2c3c(sc2n2c(=S)[nH]nc2n1Cc1ccccc1)CCC3 | -0.75
CC(Sc1nc2c(c(=O)n1-c1ccccc1)SCC2)c1ccccc1 (stereo unspecified) | -0.04
COC(=O)c1ccccc1NC(=O)CSc1nnc(-c2ccccc2)n1-c1ccccc1 | 0.58
COc1cccc(NS(=O)(=O)c2ccc3c(c2)C2C=CCC2C(c2ccccc2Cl)N3)c1 (stereo unspecified) | 2.2
O=C(O)c1ccc(N2C(=O)C3C4C=CC(C4)C3C2=O)cc1 (stereo unspecified) | 0.84
Cc1cccc(N(CC(=O)N2CCCCC2)S(C)(=O)=O)c1C | 1.3
CCCCOc1ccc(N2C(=O)C3C4C=CC(C4)C3C2=O)cc1 (stereo unspecified) | -3.3*
COc1ccccc1OCCCCCCN1CCOCC1 | -0.57
COc1ccc(-c2cc(=O)[nH]c(Sc3c(-c4ccccc4)c4cc(Cl)ccc4[nH]c3=O)n2)cc1 | -3.3*
CCOc1ccc(NC(=O)CN2C(=O)C3C4CCC(C4)C3C2=O)cc1 (stereo unspecified) | -3.2*
O=S(=O)(Nc1ccc(Cl)cc1)c1cnc[nH]1 | -3.5*
CCn1c(COc2ccccc2C)nc2ccccc21 | -0.28
Cc1ccc(Cl)cc1N1CCN(S(=O)(=O)c2ccc3nc(-c4ccccc4)[nH]c3c2)CC1 | -0.31
CCOC(=O)c1sc2nc3n(c(=O)c2c1C)N=C(c1cc2ccccc2oc1=O)CS3 | -0.36
Cc1ccnc(NC(=O)c2ccc([N+](=O)[O-])cc2)c1 | 0
Cc1ccc2ccc(C(Nc3ccccn3)c3ccc(C(C)C)cc3)c(O)c2n1 (stereo unspecified) | -0.08
CC(=O)NC(c1ccc(C)cc1)c1cc([N+](=O)[O-])c2cccnc2c1O (stereo unspecified) | -3.4*
CCOC(=O)c1c(Cl)[nH]c2ccccc2c1=O | -1.2
CC(=O)c1c(C)n2c3c(cccc13)CCC2 | -0.54
CCNCCNC(=O)c1c(O)c2cc(F)cc3c2n(c1=O)C(C)CC3 (stereo unspecified) | -0.98
Cc1cccc(-n2nc3c(c2NC(=O)c2ccccc2[N+](=O)[O-])CS(=O)(=O)C3)c1C | 1.4
SMILES | Measles inh
Cc1c(Cc2ccc(Cl)cc2)c(NCCN2CCOCC2)n2c(nc3ccccc32)c1C#N | -1.2
CCc1ccc(N2CN(Cc3ccccc3)CNC2=S)cc1 | -0.56
CCOC(=O)c1c(NC(=O)c2cccc([N+](=O)[O-])c2C)sc2c1CCCCC2 | 0.11
CCOc1cc(C(NC(=O)CC)c2cc([N+](=O)[O-])c3cccnc3c2O)ccc1O (stereo unspecified) | -0.83
CC(=O)N1CCc2cc(Br)cc(S(=O)(=O)CCC(=O)NCc3cccs3)c21 | 1.5
Cc1nc2sc3c(c2c(=O)[nH]1)CCC3 | 0.5
Cc1cc(N2CCN(C)CC2)nc2ccc(NC(=O)Cc3cccc(C(F)(F)F)c3)cc12 | -3.1*
CCCCOc1cccc(C(=O)Nc2ccc(Cl)cn2)c1 | -0.39
COc1ccc(CC(=O)Nc2ccc(S(=O)(=O)Nc3nc(C)cc(C)n3)cc2)cc1 | 1.5
Cc1cn2c3ccccc3n(CCN3CCCCC3)c2n1 | -0.96
CCCCCCSc1nnc(-c2ccco2)c(-c2ccco2)n1 | -0.77
CCn1nccc1C(=O)N(C)C12CC3CC(CC(C3)C1)C2 | -0.29
CCCNC(=O)C(=O)Nc1cccc(Cl)c1C | 0.09
O=S(=O)(Nc1cccc(C(F)(F)F)c1)c1cnc[nH]1 | 0.38
Cc1ccc(Cn2c(SCc3cccc(F)c3)nc3ccsc3c2=O)cc1 | -0.89
CC1(C)CC(C)(c2ccc(Cl)cc2)c2ccccc2N1 (stereo unspecified) | -0.75
COC(=O)c1ccccc1N1C(=O)C2C3CCC(C3)C2C1=O (stereo unspecified) | -3.7*
Cc1c(Cl)cccc1NC(=O)C1CC(=O)N(c2cccc(Cl)c2C)C1 (stereo unspecified) | 0.43
CCCC(=O)N1c2ccc(OCC)cc2C(=C2SC(C(=O)OC)=C(C(=O)OC)S2)C(=S)C1(C)C | 0.35
CC1CCN(S(=O)(=O)N2CCC(C(=O)NCc3ccccn3)CC2)CC1 | 0.27
COc1ccc(Cl)cc1NS(=O)(=O)c1cnc[nH]1 | 0.18
O=C(NCCN1CCOCC1)C1CCCN(S(=O)(=O)c2cccc3nsnc23)C1 (stereo unspecified) | -0.04
Cc1cc(N2CCN(C)CC2)nc2ccc(NC(=O)c3cccc(C(F)(F)F)c3)cc12 | 0.66
COC(=O)CNC(=O)c1cn(-c2ccccc2OC)c(=O)c2ccccc12 | -0.64
COc1cc(OC)cc(-c2nc(-c3ccncc3)no2)c1 | -0.91
SMILES | Measles inh
CC1CCCCC1NC(=O)c1ccc2c(c1)C(=O)N(c1ccccn1)C2=O (stereo unspecified) | 2.1
COc1cc([N+](=O)[O-])cc(C=Nc2ccc(Cl)c(-c3nc4ccccc4o3)c2)c1O | 2.1
O=C(CCN1C(=O)COc2ccccc21)NCCN1CCc2ccccc2C1 | -6.4*
O=C(COC(=O)c1ccc(OC(=O)c2ccc([N+](=O)[O-])cc2)cc1)c1ccccc1 | -0.39
Cc1ccc(NC(=O)C2C3NC(=S)NC2(C)Oc2ccccc23)c(C)c1 (stereo unspecified) | -0.17
CCCOC(=O)COc1cc2oc(=O)c3c(c2cc1Cl)CCC3 | 0.04
Cc1c(NC(=O)c2cc(-c3ccc(CC(C)C)cc3)nc3ccccc23)c(=O)n(-c2ccccc2)n1C | -0.96
CCOC(=O)c1c(-c2ccc(Br)cc2)csc1NC(=O)CSc1ccccc1 | 0.88
Cc1ccccc1OCCn1c(SCC(N)=O)nc2ccccc21 | 1.5
CCc1cccc(C)c1NC(=O)c1cc(S(=O)(=O)NCCc2ccc(Cl)cc2)ccc1F | -0.89
O=C(CCCn1c(=S)[nH]c2ccccc2c1=O)Nc1cccc2c1CCCC2 | 2.1
COc1ccc(C)cc1NC(=O)CN1CCN(C2c3ccccc3-c3ccccc32)CC1 | 0.08
O=C(NCc1ccccc1)c1cccc(N2C(=O)C3C4C=CC(C4)C3C2=O)c1 (stereo unspecified) | -0.98
COc1ccc(-n2nc3c(c2NC(=O)C(C)C)CS(=O)C3)cc1 (stereo unspecified) | -0.59
CCc1ccccc1NC(=O)c1ccc(NCc2ccccc2Cl)c([N+](=O)[O-])c1 | 0.23
N=c1n(CCO)c2ccccc2n1CCN1CCCCC1 | -0.81
COc1ccc(-n2c(SCC(=O)N3CCCC3)nc3c(sc(=S)n3-c3ccccc3)c2=O)cc1OC | -1.3
CCCCCCCSc1nnc2nc(C)cc(C)n12 | -3.1*
COc1ccc(S(=O)(=O)CCC(=O)NC2CCCCCC2)cc1 | -0.71
CCCCN(C)c1nc(-c2ccccc2)c2c(c1C#N)CC(C)(C)OC2 | 1
COCc1nc2ccccc2n1CCOc1ccccc1C | -3.4*
O=C(C1=C(O)C(=O)N(CCCn2ccnc2)C1c1ccco1)c1cccs1 (stereo unspecified) | -0.49
C=C1CSc2nc(=O)c3c4c(sc3n21)CCC4 | -3.1*
Cc1c(C(=O)Nc2ccc(C(F)(F)F)cc2)sc2ncnc(N3CCCCC3C)c12 (stereo unspecified) | -0.68
O=C1CSC(c2cccc(Br)c2)N1c1ccc2ccccc2c1 (stereo unspecified) | -0.39
CCOc1cc(C2C3=C(CC(C)(C)CC3=O)OC3=C2C(=O)CC(C)(C)C3)ccc1OCc1ccccc1 | 0.12
COc1ccc2c(c1OC)C(=O)OC2Nc1ccc(NC(C)=O)cc1 (stereo unspecified) | 2.1
CCCCOC(=O)C1=C(C)Nc2ncnn2C1c1ccc(F)cc1 (stereo unspecified) | 1.1

Assay outcomes (PubChem BioAssay)
